{"source": "PubChem BioAssay AID504332", "about": "(National Center for Advancing Translational Sciences (NCATS), 2011)", "note": "Hit rate of the full screen: of about 350,000 compounds, about 31,000 (8.9%) were called active. Another 15% or so got no clear call; they are omitted. For the sample, actives were picked, then their nearest neighbours and some compounds at random. Unmarked numbers belong to inactive results. Calls come from the whole dose curve; as a rule, active = well fitted inhibition curve with a large enough effect; inconclusive = small, poorly fitted or top-dose-only effect; inactive = no such curve, though single readings can be large or run the other way. % is set by controls: 0 for no effect and ±100 for the full control effect; potency is the fitted concentration of half-maximal effect.", "data": [{"target": "Histone-lysine N-methyltransferase EHMT2 (Homo sapiens) (UniProt Q96KQ7)", "sequence (Q96KQ7 913-1193 limits assumed)": "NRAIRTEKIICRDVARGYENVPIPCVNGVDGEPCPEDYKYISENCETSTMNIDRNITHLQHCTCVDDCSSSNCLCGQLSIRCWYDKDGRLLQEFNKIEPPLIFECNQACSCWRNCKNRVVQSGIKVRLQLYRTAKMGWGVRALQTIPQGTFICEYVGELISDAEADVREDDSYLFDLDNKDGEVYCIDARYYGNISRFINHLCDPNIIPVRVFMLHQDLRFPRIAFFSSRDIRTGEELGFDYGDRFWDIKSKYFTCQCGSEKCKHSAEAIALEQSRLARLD", "assay": "qHTS Assay for Inhibitors of Histone Lysine Methyltransferase G9a; note: nearly all actives have a fitted effect of over 75% in size", "details": "G9a H3K9 monomethylation, AlphaScreen, 2 h; series mostly up to 59 µM; activity, negative = inhibition: at the top concentration", "summary_of_the_method": "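Signal arises when biotinylated H3K9 peptide, once monomethylated, bridges streptavidin donor and antibody-captured acceptor beads. Enzyme at 20 nM was preincubated 15 min with test compounds; peptide 500 nM and SAM 20 uM then reacted for 2 h.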", "values": [{"smiles": "O=C1C=C(c2cccc(Cl)c2O)C[C@@H](c2ccc(F)cc2)C1", "activity, negative = inhibition": "4.95% [at 0.501 µM]"}, {"smiles": "O=C(Nc1ccc(C(=O)NCc2ccccc2Cl)cc1)C1=CSCCO1", "activity, negative = inhibition": "13.9%"}, {"smiles": "COCCn1c(SCC(=O)c2cc(C)ccc2C)nc2cc(C(=O)NC3CCCC3)ccc2c1=O", "activity, negative = inhibition": "-6.47%"}, {"smiles": "CCOC(=O)CNC(=O)CSc1nnc(-c2cccc(OC)c2)n1CC", "Potency": "50.1 µM (active)"}, {"smiles": "COc1ccc(-c2cc(-c3nc(-c4cc(OC)c(OC)c(OC)c4)no3)[nH]n2)c(OC)c1", "activity, negative = inhibition": "-1.81%"}, {"smiles": "COc1cc(OC)cc(C(=O)Nc2c(C(=O)Nc3ccc(F)cc3)oc3ccccc23)c1", "activity, negative = inhibition": "-21.7%"}, {"smiles": "O=C(CN1CCN(c2ccccn2)CC1)NC1CCCCC1", "activity, negative = inhibition": "8.12%"}, {"smiles": "COc1ccc(-c2c(-c3cc(OC)cc(OC)c3)n(C)c3ccc(-c4ccn[nH]4)cc23)cc1", "activity, negative = inhibition": "2.71% [at 0.501 µM]"}, {"smiles": "COc1ccccc1OCC(O)CN1CCOCC1", "note": "(stereo not drawn)", "activity, negative = inhibition": "16.1%"}, {"smiles": "CC1CN(C(=O)COC(=O)c2cccc(NS(=O)(=O)c3ccccc3)c2)CC(C)O1", "note": "(stereo not drawn)", "activity, negative = inhibition": "3.95% [at 0.501 µM]"}, {"smiles": "O=C(OCc1cc(=O)n2nc(C3CC3)sc2n1)c1ccccc1Cl", "activity, negative = inhibition": "0.251%"}, {"smiles": "Cc1ccc(NC(=O)C2CC(c3ccc(F)cc3)=NO2)cc1", "note": "(stereo not drawn)", "activity, negative = inhibition": "-18.1%"}, {"smiles": "COc1ccc(NC(=O)CSc2nc3ccccc3[nH]2)cc1", "activity, negative = inhibition": "-3.73%"}, {"smiles": "CCc1ccc(S(=O)(=O)c2nnn3c2nc(N2CCN(CC)CC2)c2sccc23)cc1", "activity, negative = inhibition": "-45.5%"}, {"smiles": "Cn1c(=O)c(=O)n(C)c2cc(S(=O)(=O)NCCc3ccccc3)ccc21", "activity, negative = inhibition": "29.1% [at 0.501 µM]"}, {"smiles": "CC(=O)Oc1cccc(N2C(=O)CC(Nc3ccc(N4CCOCC4)cc3)C2=O)c1", "note": "(stereo not drawn)", "activity, negative = inhibition": "-45.5% [at 12.7 µM]"}, {"smiles": "CSCCC(NC(=O)c1ccco1)C(=O)Nc1cc(C)ccn1", "note": "(stereo not drawn)", "activity, negative = inhibition": "-23.1% [at 102 µM]"}, {"smiles": "CC(C)(C)C(=O)COC(=O)c1cc(S(=O)(=O)N2CCCCC2)ccc1N1CCOCC1", "activity, negative = inhibition": "-0.482% [at 102 µM]"}, {"smiles": "CN(CC(=O)Nc1cccc(F)c1)C(=O)C1CSC2(C)CCC(=O)N12", "note": "(stereo not drawn)", "activity, negative = inhibition": "-26.8% [at 102 µM]"}, {"smiles": "Cc1cc(C)nc(NC(=O)C(C)N2C(=O)c3ccccc3C2=O)n1", "note": "(stereo not drawn)", "activity, negative = inhibition": "-3.61% [at 102 µM]"}, {"smiles": "Cc1cccc(NC(=O)Cn2c(=O)n(CCC(C)C)c(=O)c3cccnc32)c1", "activity, negative = inhibition": "-1.53%"}, {"smiles": "Cc1cccc(-n2ncc(C(=O)N3CCC(C)CC3)c2C2CCN(C(=O)OC(C)(C)C)CC2)c1", "activity, negative = inhibition": "-23.8%"}, {"smiles": "O=C(Cc1ccccc1)N1CCN(S(=O)(=O)c2ccc([N+](=O)[O-])cc2)CC1", "activity, negative = inhibition": "0.141% [at 102 µM]"}, {"smiles": "C=C1c2c(Cl)ccc(O)c2C(O)=C2C(=O)[C@]3(O)C(O)=C(C(N)=O)C(=O)[C@@H](N(C)C)[C@@H]3[C@@H](O)C12", "note": "(stereo partly drawn)", "Potency": "7.94 µM (active)"}, {"smiles": "Cc1sc2nc(CSCC(=O)NC3CCCCC3)[nH]c(=O)c2c1C", "activity, negative = inhibition": "-8.21% [at 0.501 µM]"}, {"smiles": "Cc1nn(Cc2ccccc2)c(C)c1C(=O)NCCN1C(=O)S/C(=C\\c2ccc(F)cc2)C1=O", "activity, negative = inhibition": "7.37%"}, {"smiles": "O=C(O)c1ccccc1-c1ccccc1C(=O)Nc1cccc2ccccc12", "activity, negative = inhibition": "8.04%"}, {"smiles": "CC(C)CN(C(=O)CSc1ncnc2sccc12)C1CCS(=O)(=O)C1", "note": "(stereo not drawn)", "activity, negative = inhibition": "0.939% [at 12.7 µM]"}, {"smiles": "Cc1ccc(CNC(=O)CCc2c(C)nc3nc(CNC(=O)OC(C)(C)C)nn3c2C)cc1", "activity, negative = inhibition": "-2.86%"}, {"smiles": "Cc1cc2oc(C(=O)N(Cc3ccc(Cl)cc3)Cc3ccco3)c(C)c2cc1Cl", "activity, negative = inhibition": "3.31%"}, {"smiles": "O=C(O)c1ccccc1-c1ccccc1C(=O)NCCc1ccccc1", "activity, negative = inhibition": "15.9% [at 102 µM]"}, {"smiles": "Cc1cccc(N=C2NN=C(c3c[nH]c4ccccc34)CS2)c1", "activity, negative = inhibition": "-32.2%"}, {"smiles": "CCOC(=O)c1ccc(NC(=O)C2CCN(S(=O)(=O)c3ccc4c(c3)CCCC(=O)N4)CC2)cc1", "activity, negative = inhibition": "-28.9%"}, {"smiles": "CCCC(=O)N1CCc2[nH]c3ccccc3c2C1", "Potency": "39.8 µM (active)"}, {"smiles": "COc1ccc(Cc2nc3ccc(C(=O)NCc4ccccc4Cl)cc3o2)cc1", "activity, negative = inhibition": "1.3%"}, {"smiles": "CN(C)N=Nc1ccc2nc[nH]c2c1", "Potency": "1.78 µM (active)"}, {"smiles": "COc1ccc(Cl)cc1NC(=O)C(C)Sc1nc2c(c(=O)[nH]1)CCCC2", "note": "(stereo not drawn)", "activity, negative = inhibition": "-28.6%"}, {"smiles": "CCSc1ncc(Cl)c(C(=O)Nc2c(C(=O)c3ccccc3)oc3ccccc23)n1", "activity, negative = inhibition": "-5.28%"}, {"smiles": "COc1ccc(C2=NOC(Cn3nc(C(=O)NCc4ccc5c(c4)OCO5)cc3-c3ccccc3)C2)cc1", "note": "(stereo not drawn)", "activity, negative = inhibition": "1.74% [at 2.33 µM]"}, {"smiles": "COc1ccccc1CSc1ncc(-c2ccc([N+](=O)[O-])cc2)[nH]1", "Potency": "8.91 µM (active)"}, {"smiles": "CC(C)CC(=O)N1CCN(Cc2ccccc2Br)CC1", "Potency": "20 µM (active)"}, {"smiles": "CCOC(=O)CNC(=O)/C(=C\\c1ccc(F)cc1)NC(=O)c1ccccc1", "activity, negative = inhibition": "24.9% [at 12.7 µM]"}, {"smiles": "Cc1ccccc1CNC(=O)C(=O)NCC(c1cccs1)S(=O)(=O)c1cccs1", "note": "(stereo not drawn)", "activity, negative = inhibition": "4.09%"}, {"smiles": "O=C(O)[C@@H](S)[C@H](S)C(=O)O", "Potency": "6.31 µM (active)"}, {"smiles": "Cc1cc(NC(=O)Cn2nc(C(F)(F)F)c3c2CCCC3)no1", "activity, negative = inhibition": "2.94%"}, {"smiles": "Cc1oc(-c2ccccc2F)nc1CS(=O)CC(=O)NCCN1CCCCC1C", "note": "(stereo not drawn)", "activity, negative = inhibition": "-25.9% [at 102 µM]"}, {"smiles": "Cc1cc2c(cc3c(SCc4nc(-c5ccccc5)oc4C)nnc(C)n32)o1", "activity, negative = inhibition": "-6.19%"}, {"smiles": "O=C(CSc1nccn1Cc1ccc(F)cc1)NCc1ccccc1", "activity, negative = inhibition": "-3.68%"}, {"smiles": "Cc1cc(C(C)(C)C)cc(C)c1N", "activity, negative = inhibition": "-0.892%"}, {"smiles": "COc1cccc(CNC(=O)c2n[nH]c3ccccc23)c1", "activity, negative = inhibition": "11.3% [at 102 µM]"}, {"smiles": "CN(CC(=O)Nc1ccc(F)cc1)C(=O)c1ccc(-c2ccc(Cl)cc2)o1", "Potency": "79.4 µM (active)"}, {"smiles": "CC1CCN(c2ccc(-c3ccc(NC(=O)c4ccco4)cc3)nn2)CC1", "activity, negative = inhibition": "-2% [at 102 µM]"}, {"smiles": "Cc1ccc(C)c(OCC(=O)Nc2sc3c(c2C#N)CCCC3)c1C", "activity, negative = inhibition": "8.72%"}, {"smiles": "O=C(NCCCO)C(=O)Nc1c2c(nn1-c1ccccc1)CSC2", "Potency": "10 µM (active)"}, {"smiles": "O=C(CCOc1ccccc1)N(Cc1cccnc1)c1nc2ccc(Cl)cc2s1", "activity, negative = inhibition": "-3.53%"}, {"smiles": "CC(C)OCC(O)CN1CCN(C(c2ccccc2)c2ccccc2)CC1", "note": "(stereo not drawn)", "Potency": "50.1 µM (active)"}, {"smiles": "Cc1ccc(-c2nnc3c4ccccc4c(C)nn23)cc1NC(=O)c1cccc(Br)c1", "activity, negative = inhibition": "6.92%"}, {"smiles": "NC(=O)CSc1nc2c(oc3ccccc32)c(=O)n1Cc1ccccc1", "activity, negative = inhibition": "0.31%"}, {"smiles": "Cc1nc(SCC(=O)N2CCN(c3ccccc3)CC2)[nH]c(=O)c1C", "activity, negative = inhibition": "7.52%"}, {"smiles": "NC(=O)c1sc(-c2ccsc2)cc1N", "Potency": "14.1 µM (active)"}, {"smiles": "CCCCN(C(=O)C(CCSC)N1C(=O)c2ccccc2C1=O)c1c(N)n(CCC)c(=O)[nH]c1=O", "note": "(stereo not drawn)", "activity, negative = inhibition": "17.2% [at 12.7 µM]"}, {"smiles": "CC(C)CN(Cc1c(O)ccc2c(=O)c(-c3ccccc3)coc12)CC(C)C", "activity, negative = inhibition": "6.97% [at 102 µM]"}, {"smiles": "COCCN1C(=O)C(=O)/C(=C(/O)c2ccc(S(=O)(=O)N3CCOCC3)cc2)C1c1ccc(O)c(OC)c1", "note": "(stereo not drawn)", "activity, negative = inhibition": "-19.1% [at 102 µM]"}]}]}
